Results on 73 compounds are retold here after ChEMBL document CHEMBL4513216, “Probing the Open Global Health Chemical Diversity Library for Multistage-Active Starting Points for Next-Generation Antimalarials” (ACS Infect Dis, 2020).

About 8,600 (12%) of roughly 69,000 compounds showed an effect of 50% or more. Only a selection was taken, and strong results are over-represented in it overall.

The test system of the test is Plasmodium berghei. The experiment in a line: Screen against P. berghei liver stage (PbLuc), transformed with Luciferase, at 10uM. The format is functional, HepG2. The following applies: tested at 10 uM.
`Cc1noc([C@H]2C[C@@H]3CCN(CC4CC4)C[C@H]3O2)n1`: the INHIBITION came to -5.29%. Then `O=C(COc1ccccc1F)NCC(O)(c1ccccc1)C1CC1` (stereo not drawn), with -22.7%.

Take `CC(C(=O)Nc1ncccn1)N1CCc2[nH]nc(C(F)(F)F)c2C1` (stereo not drawn): the INHIBITION is -17.9%. Then `Cc1ccsc1CNC(=O)Nc1ccn(CCN2CCOCC2)n1`, with 64%. Then `Cc1cc2[nH]c(O)nc2cc1NCc1ccc(F)cc1`, with -5.64%. On to `CS(=O)(=O)CCN1CCc2c(ncn2C2CC2)C1`, for which the INHIBITION was -2.43%. In the case of `CSc1ccc(CNC(c2ccc(F)cc2)c2nccn2C)cc1` (stereo not drawn), the INHIBITION is -1.6%. As for `Cc1cnn(CC2CCCN2Cc2noc(C(C)(C)C)n2)c1` (stereo not drawn), the INHIBITION is listed as -9.37%.

For the compound `CCOc1ccc(OCCN2CCC(N3CCNC3=O)CC2)cc1`, the INHIBITION was found to be 81.8%. For the compound `COCC(=O)N1CC[C@@H]2CN(Cc3cccnc3)S(=O)(=O)[C@@H]2CC1`, the INHIBITION is on record as 43%. Regarding `CC1CCCN(CCCNC(=O)c2cn(C)nc2-c2cccnc2)C1` (stereo not drawn), the INHIBITION is on record as 13.2%. Turning to `CNc1cc2c(nn1)CCN(C(=O)c1coc(Br)c1)C2`, the INHIBITION was 3.73%. As to `O=C(CCn1cccn1)NCCOc1ccc2c(c1)OCO2`, the INHIBITION is listed as -13.9%. For the compound `CS(=O)(=O)N1CCN(CC(=O)Nc2cccc(Cl)c2)CC1`, the INHIBITION was determined as 6.83%. For `CN(Cc1nc2ccccc2c(=O)[nH]1)C[C@@H]1CCCN2CCCC[C@H]12`, the INHIBITION is reported as 42.6%. Then `COc1ccc(C2=CCN(C(=O)CN(C)Cc3ccoc3)CC2)cc1`, with 53.5%; and `O=C(NCc1ccccc1)N1Cc2nc(COCC3CC3)oc2C1`, with 44.2%.

`COc1cc(C(=O)N2CCC(Nc3cccnc3)CC2)ccc1C`: the INHIBITION was found to be -22.1%. For the compound `CCn1nc(C)c2ncnc(NCCn3cccn3)c21`, the INHIBITION is reported as -15%.

For the compound `CC1CCCN(Cc2csc(-c3ncccn3)n2)CC1` (stereo not drawn), the INHIBITION turned out to be 80.8%.

Turning to `O=C([C@H]1C[C@H]2OCC[C@H]2N(Cc2ccc(F)cc2)C1)N1CCCCO1`, the INHIBITION is on record as 38.1%. For the compound `CCCN1CC2(CCN(c3ccc(C(C)=O)cn3)CC2)CC1C(=O)O` (stereo not drawn), the INHIBITION came out at -12.5%. Consider `CCn1ncc(-c2cc(C(F)(F)F)nc(N3CCC(N)CC3)n2)c1C`, for which the INHIBITION amounted to -1.84%. On to `COCCN(C)C(=O)Nc1ccc2c(ccn2CCOC)c1`, for which the INHIBITION was 58.4%. As for `CN(C)C(=O)CN1CCCCC1c1nc(N)ncc1-c1ccccc1` (stereo not drawn), the INHIBITION worked out at 19.3%. For `O=C(NCc1cc(=O)n2c(n1)CN(CC1CCOC1)CCC2)C1CC1` (stereo not drawn), the INHIBITION came to 26.8%. As to `Cc1nccn1C1CCCN(C(=O)C2=NN(C)C(=O)CC2)C1` (stereo not drawn), the INHIBITION was 51.6%.

On to `O=C(c1ccsc1)N1CCc2c(COCC3CC3)cncc2C1`, for which the INHIBITION turned out to be 39.8%. `Cn1c2c(c(=O)n1C)CN(C(=O)c1cccc(F)c1)CCC2`: the INHIBITION amounted to 46.6%. On to `Cn1ccnc1CNC(=O)c1cncc(C2CCNCC2)n1`, for which the INHIBITION is 27.6%. Under `Cc1cnc(CN(C)C2CCN(Cc3nc4ccccc4s3)C2)o1` (stereo not drawn) stands 15.3%. Then `COc1cccc(CN2CCC(c3nn(CCN)c4nccnc34)C2)c1` (stereo not drawn), with 7.52%; and `Cc1cc(C(=O)N(C)Cc2cccs2)nc(N2CCCC2)n1`, with -33.7%; and `CN(Cc1ccncc1)C(=O)NCc1cn(-c2ccccc2)nn1`, with 56.3%. `CC(C)(C)c1nnc2n1C(C(=O)N1CCCC1)CC2` (stereo not drawn): the INHIBITION is recorded as 21.7%.

`COc1cc(C)cc(C(C(=O)O)N(C)CCN2CCCC2)c1OC` (stereo not drawn): the INHIBITION is reported as 28%. Then `N#Cc1c(CN2CCCCC2Cn2cncn2)cn2ccccc12` (stereo not drawn), with 19.3%; and `COc1ccc(CN2CCO[C@H]3CN(C4CCC4)CC[C@H]3C2=O)cc1`, with 17.2%. Regarding `CC(C)(C)C(=O)N1CCN(CCOc2cccc(C#N)c2)CC1`, the INHIBITION was -18%. As to `O=C(COc1ccc2c(c1)CCC2)NCc1ccco1`, the INHIBITION came out at 33.2%. In the case of `Cn1ccnc1C1CCCN(C(=O)c2ccncc2F)C1` (stereo not drawn), the INHIBITION was 42.5%. Then `Cc1cccc(CNC(C)c2ccc(OCC(=O)NC3CC3)cc2)c1` (stereo not drawn), with 15.3%. Under `COc1cccc(CC(=O)N2CCc3ncnc(NC(C)C)c3CC2)c1` stands -4.55%. As for `NC(=O)CC1CCN(C(=O)CCOc2ccc(Cl)cc2)CC1`, the INHIBITION is 23.2%.

`CCOC(=O)CN1CCC2(CC1)CC(=O)c1ccc3ccccc3c1O2`: the INHIBITION was 31.2%.

For `CCOC1CCCN(C(=O)c2nn(-c3ccccc3F)cc2O)C1` (stereo not drawn), the INHIBITION stood at 11.2%. `Cc1cnn(CC2CN(CC(=O)Nc3nncs3)CCO2)c1` (stereo not drawn): the INHIBITION is given as 30.76%. Then `CC(C)NC(=O)[C@@H]1CN(Cc2nccs2)C[C@H]2OCC[C@H]21`, with 71.1%; and `COc1ccc(C2=CCN(C(=O)C3CCCN(C(C)=O)C3)CC2)cc1` (stereo not drawn), with 1.78%; and `Fc1cccc(N2CCCC3(C2)CN(c2ncccn2)CCO3)c1` (stereo not drawn), with 80.5%. On to `Cc1cccc(CO[C@H]2CO[C@@]3(CCN(S(=O)(=O)N(C)C)C3)C2)n1`, for which the INHIBITION is on record as 55.5%. On to `CNC(=O)c1cccnc1N1CCN(C/C=C/c2ccccc2)CC1`, for which the INHIBITION came to 25.1%. Regarding `Cc1nc(CO[C@H]2CN(C(=O)c3ccc[nH]3)[C@@H]3COC[C@H]23)cs1`, the INHIBITION is recorded as 13.1%.

Regarding `CC(=O)N1CCC2(CCCN(C(=O)c3ccccc3)C2)C1` (stereo not drawn), the INHIBITION was found to be 22.2%.

Take `COCc1ncc(CN2CCC3(CCNC(=O)CC3)CC2)cn1`: the INHIBITION was -47%. Turning to `CCc1ccccc1NC(=O)c1cccc(N(C)S(C)(=O)=O)c1C`, the INHIBITION is recorded as -15.3%.

For the compound `CC(=O)N1N=C(c2ccncc2)OC1C(=O)N(C)CCc1ccccc1` (stereo not drawn), the INHIBITION is reported as 0.618%. Under `CC(=O)N1CCC(c2nnc3ccc(C(=O)NCCN(C)C)cn23)C1` (stereo not drawn) stands 59.3%; under `CCOCCN1CCN(C=C2NN=C(c3occc3C)O2)CC1`, 70.3%. For the compound `Cc1cccc(C2(C(=O)NCC3CCN(CC(F)(F)F)C3)CCC2)c1` (stereo not drawn), the INHIBITION worked out at 5.03%. For the compound `c1ccc(CN2CCC3(CC2)CCN(Cc2cccs2)C3)nc1`, the INHIBITION was -4.27%.

In the case of `COCc1cn(CC2CCN(Cc3c(C)[nH]c4ccccc34)CC2)nn1`, the INHIBITION amounted to 15.8%. On to `O=C(NC1CC1)N1CCc2ccc(=O)n(Cc3cccnc3)c2CC1`, for which the INHIBITION turned out to be 45.2%. As for `CC(C)Cc1cc(C(=O)NCc2nnc[nH]2)[nH]n1`, the INHIBITION was -21.3%. For the compound `CC(=O)N[C@@H]1CN(c2nc(C(N)=O)cs2)C[C@H]1c1ccc(C)o1`, the INHIBITION came to 35%. Consider `Cc1ccccc1OC1(C(=O)O)CCN(C(=O)CCc2ccco2)CC1`, for which the INHIBITION worked out at 39.3%. As to `Cc1cc(NC(=O)Cn2ncc(Br)c2C)no1`, the INHIBITION was found to be 15.9%.

Turning to `Cc1cc(C)cc(OCC(O)CN2CCN(c3nccs3)CC2)c1` (stereo not drawn), the INHIBITION came to 53.4%. With `COc1ccc2c(c1)CCN(CCC(=O)NC1CCCCC1)CC2`, the INHIBITION is 6.8%. `O=C(CCc1ccc(Cl)s1)N1CCC(N2CCNC2=O)CC1`: the INHIBITION came out at 60.9%. Turning to `CN(CCc1ccncc1)CC1CCCN1c1cccnn1` (stereo not drawn), the INHIBITION turned out to be -69.3%. With `CCCN(C)CC1CCN(c2ncc(Br)cn2)C1` (stereo not drawn), the INHIBITION is listed as 68%.

Take `CC(C)CC(CNC(=O)NCc1cc[nH]n1)N1CCOCC1` (stereo not drawn): the INHIBITION is given as 52%.
